In PubChem BioAssay (Tox21):
Values joined by “and” are separate entries in the source; they are usually repeats but may differ in a detail not shown here. Identical values can stand only once. Active and inactive are the calls of the source. A call without a number means that no potency is given here. Unless noted, calls follow the shape of the dose curve; as a rule, active = well fitted curve in the direction sought with a large enough effect in the repeat runs; inconclusive = weak or mixed curves; inactive = no such curve, though single readings can be large; an effect the other way counts as inactive or inconclusive. Positions of bridges follow the written chain, without caps; N, C: chain ends. Residues, ends and D or L forms follow the SMILES beside them.

Experiments:
[1] = qHTS assay to identify small molecule antagonists of the glucocorticoid receptor (GR) signaling pathway - cell viability counter screen (AID 720693); also: nearly all actives have a fitted effect of over 55% in size
[2] = qHTS assay for identifying genotoxic compounds that show differential cytotoxicity against isogenic chicken DT40 cell lines with known DNA damage response pathways - wild type cell line (AID 743012); also: nearly all actives have a fitted effect of over 60% in size; also: potency is read from the fitted curve at half-maximal effect
In short: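 CellTiter-Glo luminescence readout of viability in wild type DT40 cells after 40 h compound exposure at 37 C/5% CO2; 300 cells/well; reagent incubated 30 min at room temperature before reading.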

[3] = qHTS assay for identifying genotoxic compounds that show differential cytotoxicity against isogenic chicken DT40 cell lines with known DNA damage response pathways - Rev3 mutant cell line (AID 743014); also: nearly all actives have a fitted effect of over 55% in size; also: potency is read from the fitted curve at half-maximal effect
[4] = qHTS assay for identifying genotoxic compounds that show differential cytotoxicity against isogenic chicken DT40 cell lines with known DNA damage response pathways - Rad54/Ku70 mutant cell line (AID 743015); also: nearly all actives have a fitted effect of over 60% in size; also: potency is read from the fitted curve at half-maximal effect
[5] = qHTS assay to identify small molecule antagonists of the androgen receptor (AR) signaling pathway - cell viability counter screen (AID 743033; also: nearly all actives have a fitted effect of over 45% in size; also: potency is read from the fitted curve at half-maximal effect)
[6] = qHTS assay to identify small molecule antagonists of the thyroid receptor (TR) signaling pathway - cell viability counter screen (AID 743064); also: nearly all actives have a fitted effect of over 50% in size; also: potency is read from the fitted curve at half-maximal effect
In short: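 CellTiter-Fluor readout, 30 min at 37 °C/5% CO2, following 23.5 h incubation of GH3.TRE-Luc cells with test compound and 1 nM T3 (final).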

[7] = qHTS assay to identify small molecule antagonists of the thyroid receptor (TR) signaling pathway (AID 743065); also: nearly all actives have a fitted effect of over 55% in size; also: potency is read from the fitted curve at half-maximal effect
In short: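 GH3.TRE-Luc rat pituitary cells (two TREs driving luciferase) were dosed with compound, then stimulated with 1 nM T3 (final) for 23.5 h at 37 C. ONE-Glo luminescence was the read-out, with CellTiter-Fluor fluorescence as the cytotoxicity counter-screen.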

[8] = biological target: Estrogen receptor (Homo sapiens) (UniProt P03372); experiment: qHTS assay to identify small molecule antagonists of the estrogen receptor alpha (ER-alpha) signaling pathway (AID 743069; active = well fitted curve in the direction sought with a large enough effect in the signal ratio in the repeat runs, not every such curve was filed as active; inconclusive = weak or mixed curves, or effect the other way; inactive = no such curve, though single readings can be large or run the other way; the % refers to the signal ratio; also: potency is read from the fitted curve at half-maximal effect)
In short: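 Beta-lactamase FRET fluorescence is read after 2 hr at room temperature with LiveBLAzer B/G substrate. Before that, ER-alpha-bla HEK293 cells sit 4 hr after plating, then receive compound plus 17beta-estradiol and incubate 18 hr at 37C.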

[9] = qHTS assay to identify small molecule antagonists of the estrogen receptor alpha (ER-alpha) signaling pathway - cell viability counter screen (AID 743074; calls by dose curve;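 also: HEK293 cells carrying ER-alpha-UAS-bla reporter stimulated with 17beta-estradiol; nearly all actives have a fitted effect of over 45% in size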)
[10] = biological target: Estrogen receptor (Homo sapiens) (UniProt P03372); experiment: qHTS assay to identify small molecule agonists of the estrogen receptor alpha (ER-alpha) signaling pathway (AID 743075; calls by dose curve;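 also: HEK293 GripTite cells with ER-alpha and UAS-driven beta-lactamase reporter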; also: potency is read from the fitted curve at half-maximal effect)
[11] = biological target: Estrogen receptor (Homo sapiens) (UniProt P03372); experiment: qHTS assay to identify small molecule agonists of the estrogen receptor alpha (ER-alpha) signaling pathway using the BG1 cell line (AID 743079); details: BG1Luc4E2 cells, ERE-luciferase agonist, 22 h; activation: at 70.3 µM (top of the series); also: nearly all actives have a fitted effect of over 20% in size; also: potency is read from the fitted curve at half-maximal effect
[12] = qHTS assay to identify small molecule antagonists of the estrogen receptor alpha (ER-alpha) signaling pathway using the BG1 cell line (AID 743080; calls by dose curve;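 also: BG1 cells stimulated with 17beta-estradiol alongside compound; nearly all actives have a fitted effect of over 25% in size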; also: potency is read from the fitted curve at half-maximal effect)
In short: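 Endogenous full-length ER-alpha in BG1-Luc-4E2 cells drives a stably integrated 4×ERE luciferase gene; compounds were tested against 17beta-estradiol over 21.5 h, with luminescence and multiplexed viability fluorescence recorded.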

[13] = test system: thyroid hormone receptor (rat, GH3 cells); experiment: qHTS assay to identify small molecule agonists of the thyroid receptor (TR) signaling pathway (AID 743066; calls by dose curve)
[14] = qHTS assay to identify small molecule antagonists of the estrogen receptor alpha (ER-alpha) signaling pathway using the BG1 cell line - cell viability counter screen (AID 743081);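 also: compound given together with 17beta-estradiol as the ER stimulus; nearly all actives have a fitted effect of over 45% in size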; also: potency is read from the fitted curve at half-maximal effect
Aromatase (Homo sapiens) = Aromatase (Homo sapiens) (UniProt P11511); experiment: qHTS assay to identify aromatase inhibitors (AID 743083); also: nearly all actives have a fitted effect of over 55% in size; also: potency is read from the fitted curve at half-maximal effect
[15] = qHTS assay to identify small molecule antagonists of the androgen receptor (AR) signaling pathway using the MDA cell line - cell viability counter screen (AID 743041; also: nearly all actives have a fitted effect of over 45% in size; also: potency is read from the fitted curve at half-maximal effect)
In short: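 Cytotoxicity counter screen: MDA-kb2 AR-luc cells, compound + R1881, 16 h, 37C, 0% CO2; CellTiter-Fluor added at 15.5 h, fluorescence read after 30 min.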

Sequence of Aromatase (Homo sapiens) (P11511 whole entry, looked up): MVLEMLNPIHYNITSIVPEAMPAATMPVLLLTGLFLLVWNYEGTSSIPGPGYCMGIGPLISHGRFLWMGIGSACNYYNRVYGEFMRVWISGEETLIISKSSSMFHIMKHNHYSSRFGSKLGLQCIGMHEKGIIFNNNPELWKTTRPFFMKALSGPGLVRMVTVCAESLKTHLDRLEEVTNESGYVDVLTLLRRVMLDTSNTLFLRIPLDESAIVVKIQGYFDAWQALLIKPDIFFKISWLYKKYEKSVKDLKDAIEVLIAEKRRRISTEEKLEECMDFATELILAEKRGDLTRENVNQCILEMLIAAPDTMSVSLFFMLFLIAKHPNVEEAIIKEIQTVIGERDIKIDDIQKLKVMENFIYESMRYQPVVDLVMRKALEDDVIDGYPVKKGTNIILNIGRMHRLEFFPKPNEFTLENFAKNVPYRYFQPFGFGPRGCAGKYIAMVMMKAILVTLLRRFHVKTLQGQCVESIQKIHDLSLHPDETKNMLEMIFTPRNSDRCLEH
Sequence of Estrogen receptor (Homo sapiens) (P03372 whole entry, looked up): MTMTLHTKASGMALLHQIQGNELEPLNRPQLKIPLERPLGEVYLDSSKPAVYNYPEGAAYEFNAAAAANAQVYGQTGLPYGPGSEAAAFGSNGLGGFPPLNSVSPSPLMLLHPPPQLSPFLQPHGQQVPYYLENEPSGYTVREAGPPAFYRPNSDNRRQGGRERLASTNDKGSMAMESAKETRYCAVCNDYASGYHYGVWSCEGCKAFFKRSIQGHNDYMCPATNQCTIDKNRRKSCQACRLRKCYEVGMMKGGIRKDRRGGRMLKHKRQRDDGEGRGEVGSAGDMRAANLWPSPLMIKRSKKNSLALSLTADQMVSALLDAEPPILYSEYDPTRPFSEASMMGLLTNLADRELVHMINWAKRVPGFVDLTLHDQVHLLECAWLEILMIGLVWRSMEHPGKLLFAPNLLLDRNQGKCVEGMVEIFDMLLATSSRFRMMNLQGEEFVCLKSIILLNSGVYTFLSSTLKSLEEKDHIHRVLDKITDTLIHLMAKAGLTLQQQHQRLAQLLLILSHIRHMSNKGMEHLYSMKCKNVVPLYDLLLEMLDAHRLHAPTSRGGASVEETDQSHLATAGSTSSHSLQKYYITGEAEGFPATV

| SMILES | Potency [1] | Potency [2] | Potency [3] | Potency [4] | Potency [5] | Potency [6] | Potency [7] | Potency [8] | Potency [9] | Potency [10] | Potency [11] | Potency [12] | Potency [13] | Potency [14] | Potency (Aromatase (Homo sapiens)) | Potency [15] |
| --- | --- | --- | --- | --- | --- | --- | --- | --- | --- | --- | --- | --- | --- | --- | --- | --- |
| C[C@H]1[C@@H](OC(=O)CCC(=O)O)O[C@@H]2OC3(C)CC[C@H]4[C@H](C)CC[C@@H]1[C@@]24OO3 | inactive | 0.188 µM (active) | 0.188 µM (active) | 0.119 µM (active) | inactive | 2.98 µM (active) | 1.06 µM (active) | 7.56 µM [inconclusive] (active) | inactive | inactive | inactive | inactive |  |  |  |  |
| O=C(c1cc2ccccc2o1)N1CCN(Cc2ccccc2)CC1 | inactive | 26.6 µM (active) | 29.8 µM (active) | 29.8 µM (active) | inactive | inactive | inactive | inactive | inactive | inactive | inactive |  | inactive | inactive | inactive |  |
| CCCCCCCCCCCCCCCC(=O)O[C@@H]1[C@@H](O)[C@@H](O)[C@@H]([C@H](NC(=O)[C@@H]2C[C@@H](CCC)CN2C)[C@H](C)Cl)O[C@@H]1SC | inactive | inactive | inactive | inactive | inactive |  | inactive |  | inactive | inactive | inactive | inactive | inactive | inactive | inactive | inactive |
| S=C1SCN(Cc2ccccc2)CN1Cc1ccccc1 | inactive | 10.6 µM (active) | 13.3 µM (active) | 13.3 µM (active) | inactive | 18.8 µM (active) | 18.8 µM (active) | inactive | inactive | inactive | 26.6 µM (active) |  |  | inactive | inactive |  |
| O=C1NC(=O)[C@H]2[C@@H]1[C@@H]1C=C[C@H]2C1 | inactive | inactive | inactive | inactive | inactive | inactive | inactive |  | inactive |  |  |  | inactive | inactive | inactive |  |
| NC[C@@H]1O[C@H](O[C@H]2[C@@H](O)[C@H](O[C@@H]3[C@@H](O)[C@H](N)C[C@H](N)[C@H]3O[C@H]3O[C@H](CN)[C@@H](O)[C@H](O)[C@H]3N)O[C@@H]2CO)[C@H](N)[C@@H](O)[C@@H]1O | inactive | inactive | inactive | inactive | inactive |  |  | inactive | inactive | inactive | inactive | inactive |  | inactive | inactive | inactive |
| CCSc1ccc2c(c1)N(CCCN1CCN(C)CC1)c1ccccc1S2 | inactive | 11.4 µM (active) | 14.3 µM (active) | 11.4 µM (active) | inactive |  |  |  | inactive |  |  |  |  | inactive | inactive | inactive |
| CN1[C@@H]2CC[C@H]1CC(OC(c1ccccc1)c1ccccc1)C2 (stereo not given in full) | inactive | 5.31 µM (active) and 13.3 µM (active) and 6.68 µM (active) | 5.31 µM (active) and 8.41 µM (active) and 4.22 µM (active) | 8.41 µM (active) and 23.7 µM (active) and 11.9 µM (active) | inactive | 16.8 µM (active) and 26.6 µM (active) | 13.3 µM (active) and 23.7 µM (active) and 11.9 µM (active) | inactive | inactive | inactive | inactive | inactive | inactive | inactive | inactive |  |
| CO[C@H]1C[C@H](O[C@@H]2/C(C)=C/C[C@@H]3C[C@@H](C[C@]4(CC[C@H](C)[C@@H](C5CCCCC5)O4)O3)OC(=O)[C@@H]3C=C(C)/C(=N/O)[C@H]4OC/C(=C\C=C\[C@@H]2C)[C@]43O)O[C@@H](C)[C@@H]1O | inactive | inactive | inactive | inactive | inactive |  |  |  | inactive |  |  |  |  | inactive | inactive | inactive |
| CC(O)[C@@H]1NC(=O)[C@H](CCCCN)NC(=O)[C@@H](Cc2c[nH]c3ccccc23)NC(=O)[C@H](Cc2ccccc2)NC(=O)[C@@H](NC(=O)[C@H](N)Cc2ccccc2)CSSC[C@@H](C(=O)N[C@H](CO)[C@@H](C)O)NC1=O (stereo not given in full) | inactive | inactive | inactive | inactive | inactive |  |  |  | inactive | inactive |  | inactive |  | inactive | inactive | inactive |
| O=C1O[C@H]2[C@H](O)[C@@H]1OC(O)[C@H]2O (stereo not given in full) | inactive | inactive | inactive | inactive | inactive | inactive | inactive | inactive | inactive | inactive | 13.3 µM (active) | inactive | inactive | inactive | inactive |  |
| CC(=O)Nc1c(I)c(C(=O)N[C@H]2C(O)O[C@H](CO)[C@@H](O)[C@@H]2O)c(I)c(N(C)C(C)=O)c1I (stereo not given in full) | inactive | inactive | inactive | inactive | inactive |  |  | inactive | inactive | inactive | inactive | inactive |  | inactive | inactive | inactive |
| CC(=O)Oc1cccc(C(=O)O)c1OC(C)=O | inactive | inactive | inactive | inactive | inactive |  | inactive |  | inactive |  |  |  | inactive | inactive | inactive | inactive |
| S=C=Nc1ccc(N=C=S)cc1 | inactive | inactive | inactive | inactive | inactive | inactive | inactive | inactive | inactive | 15.1 µM [inconclusive] (active) | 1.06 µM (active) | inactive | inactive | inactive | inactive |  |
| CNc1cc(OC)c(C(=O)N[C@H]2CCN(Cc3ccccc3)[C@H]2C)cc1Cl | inactive | 5.96 µM (active) | 4.73 µM (active) | 8.41 µM (active) | inactive |  |  | inactive | inactive | inactive | inactive | inactive |  |  | inactive | inactive |
| CC(CC(c1ccccc1)c1ccccc1)NC(C)(C)C (stereo not given) | inactive | 10.6 µM (active) | 23.7 µM (active) | 29.8 µM (active) | inactive |  | 21.1 µM (active) |  |  | inactive | inactive | inactive | inactive |  | inactive | inactive |
| CCCCCCCCCCCCCCCCCC(=O)OCC(C)O (stereo not given) | inactive | inactive | inactive | inactive | inactive |  | inactive |  | inactive |  |  |  | inactive | 21.1 µM (active) | inactive | 26.6 µM (active) |
| NCCCC[C@H](NC(=O)[C@@H]1CCCN1C(=O)[C@@H]1CSSC[C@H](NC(=O)CNC(=O)CNC(=O)CN)C(=O)N[C@@H](Cc2ccc(O)cc2)C(=O)N[C@@H](Cc2ccccc2)C(=O)N[C@@H](CCC(N)=O)C(=O)N[C@@H](CC(N)=O)C(=O)N1)C(=O)NCC(N)=O (H-GGGCYFQNCPKG-NH2; disulfide 4-9) | inactive | inactive | inactive | inactive | inactive |  | inactive |  | inactive |  |  |  | inactive |  | inactive | inactive |
| CC(C)(C)C1(O)CCN2CC3c4ccccc4CCc4cccc(c43)C2C1 (stereo not given) | inactive | 9.44 µM (active) | 11.9 µM (active) | 11.9 µM (active) | inactive | 26.6 µM (active) | 23.7 µM (active) |  | inactive | inactive |  |  | inactive | inactive | 29.8 µM (active) |  |
| C=CCOc1ccc(CC(=O)O)cc1Cl | inactive | inactive | inactive | inactive | inactive |  | inactive |  | inactive | 3.79 µM [inconclusive] (active) | 0.266 µM (active) | inactive | inactive | inactive | inactive | inactive |
| CC(C(=O)O)c1ccc(N2Cc3ccccc3C2=O)cc1 (stereo not given) | inactive | inactive | inactive | inactive | inactive |  | 7.5 µM (active) | inactive | inactive |  | 0.119 µM (active) | 16.8 µM (active) |  | inactive |  | inactive |
| C[C@]12CC[C@@H]3c4ccc(O)cc4CC[C@H]3[C@@H]1CC[C@@H]2OP(=O)(O)O | inactive | inactive | inactive | inactive | inactive | inactive | inactive |  | inactive | 0.0013 µM [inconclusive] (active) | 0.0021 µM (active) | inactive | inactive | inactive | inactive |  |
| COc1cc2[nH]c(C)c(CCN3CCN(c4ccccc4)CC3)c2cc1OC | inactive | 18.8 µM (active) | 26.6 µM (active) | 29.8 µM (active) | inactive |  |  |  | inactive | inactive | inactive | inactive | inactive | inactive | inactive | inactive |
| Cn1c(O)c(N=NC(N)=S)c2ccccc21 | inactive | 5.31 µM (active) | 10.6 µM (active) | 8.41 µM (active) | 2.68 µM (active) |  | 29.8 µM (active) |  | inactive | inactive | inactive |  |  |  |  | inactive |
| Cc1c(Cl)cccc1Nc1ncccc1C(=O)O | inactive | inactive | inactive | inactive | inactive |  | 23.7 µM (active) |  | inactive | inactive |  |  | inactive | inactive | inactive | inactive |
| COc1ccc(CCNC[C@H](O)c2ccc(O)cc2)cc1OC | inactive | inactive | inactive | inactive | inactive |  |  | inactive | inactive | inactive | inactive | inactive |  | inactive | inactive | inactive |
| O=P(O)(O)OC[C@H](O)CO | inactive | inactive | inactive | inactive | inactive | inactive | inactive | inactive | inactive | inactive | inactive | inactive | inactive | inactive | inactive |  |
